According to PubChem BioAssay (NCI):
About 83,000 compounds went through this panel and 20% of them were active in at least one assay; those are over-represented in the sample as a whole.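 Treatment: one concentration, 48 hours, 96-well format. Scoring: percent growth, with anything below 10 considered active.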 A number with no mark means an inactive call. Calls of active or inactive are those of the source.

Key:
Test in all cases: NCI-60 one-dose screen, 48 h (100 = growth as untreated, 0 = no growth, -100 = all killed)
Details in all cases: 10 µM unless noted
SK-MEL-2 melanoma = test system: SK-MEL-2 melanoma
EKVX NSCLC = test system: EKVX NSCLC
SN12C renal = test system: SN12C renal
UO-31 renal = test system: UO-31 renal
TK-10 renal = test system: TK-10 renal
ACHN renal = test system: ACHN renal
CAKI-1 renal = test system: CAKI-1 renal
A498 renal = test system: A498 renal
CCRF-CEM leukemia = test system: CCRF-CEM leukemia
MOLT-4 leukemia = test system: MOLT-4 leukemia
SR leukemia = test system: SR leukemia
RPMI-8226 leukemia = test system: RPMI-8226 leukemia
OVCAR-8 ovarian = test system: OVCAR-8 ovarian
OVCAR-5 ovarian = test system: OVCAR-5 ovarian
OVCAR-4 ovarian = test system: OVCAR-4 ovarian
SK-OV-3 ovarian = test system: SK-OV-3 ovarian
IGROV1 ovarian = test system: IGROV1 ovarian
OVCAR-3 ovarian = test system: OVCAR-3 ovarian
HS 578T breast = test system: HS 578T breast
NCI/ADR-RES ovarian = test system: NCI/ADR-RES ovarian

Structure (SMILES)	growth (SK-MEL-2 melanoma)	growth (EKVX NSCLC)	growth (SN12C renal)	growth (UO-31 renal)	growth (TK-10 renal)	growth (ACHN renal)	growth (CAKI-1 renal)	growth (A498 renal)	growth (CCRF-CEM leukemia)	growth (MOLT-4 leukemia)	growth (SR leukemia)	growth (RPMI-8226 leukemia)	growth (OVCAR-8 ovarian)	growth (OVCAR-5 ovarian)	growth (OVCAR-4 ovarian)	growth (SK-OV-3 ovarian)	growth (IGROV1 ovarian)	growth (OVCAR-3 ovarian)	growth (HS 578T breast)	growth (NCI/ADR-RES ovarian)
S=C(c1ccc2c(c1)OCO2)N1CCN(c2cccc(Cl)c2)CC1	71.7%	50.9%	50.7%	57.4%	53.3%	34.6%	15.5%	33.3%	18.8%	30.9%	11.9%	24.6%	38.8%	44%	46.3%	20.6%	37%	-33.7% (active)	-1.66% (active)	-13% (active)
O=C(N=Nc1c(O)[nH]c2ccccc12)Nc1ccc(F)cc1	102%	94.3%	94.6%	72.8%	113%	92.8%	81.5%	102%	95.4%	92.5%	84.2%	91%	96.7%	90.4%	103%	80.5%	85.2%	102%	96.2%	104%
CN1CCN(C(=O)[C@@]2(C)CC[C@]3(C)CC[C@]4(C)C(=CC[C@@H]5[C@@]6(C)CCC(=O)NC(C)(C)[C@@H]6CC[C@]54C)[C@@H]3C2)CC1	78.3%	79.6%	58%	48.3%	79.4%	69.9%	42.5%	73.1%	29%	15.8%	-10.4% (active)	20.6%	64.1%	83.8%	50.6%	53.8%	63.8%	57.8%	55.2%	59.6%
O=C1/C(=C/c2ccc(F)cc2)CN(C(=O)C(Cl)Cl)C/C1=C\c1ccc(F)cc1	-16% (active)	-17.9% (active)	-72.5% (active)	-83.4% (active)	-59.8% (active)	-98.3% (active)	-55.4% (active)	-84.3% (active)	2.43% (active)	-18.2% (active)	-18.4% (active)	-31.4% (active)	-9.41% (active)	-53.8% (active)	12.7%	23.5%	-50.3% (active)	-95.1% (active)	6.3% (active)	5.22% (active)
CC(C)(C)n1cc(-c2ccnc(NCCCNS(=O)(=O)c3cccc4ccccc34)c2)c(-c2cccc(F)c2)n1	107%	68.6%	73.3%	65.9%	97%	91.5%	94.3%	29.2%	56.9%	57.9%	27.8%	65.4%	81.4%	91.9%	78.1%	91.9%	78.9%	90.1%	91.4%	78.2%
Cc1ccc(/C=C/C(=O)c2cccc(OCCCOc3cccc(C(=O)/C=C/c4ccc(C)cc4)c3)c2)cc1	105%	80%	79.6%	64%	120%	78.6%	68.1%	86.4%	73.6%	85.1%	25.9%	-0.643% (active)	87.5%	124%	65.3%	99.2%	77.2%	82.4%	86.1%	91.4%
O=C(NNc1cnccn1)c1nc2cc(F)ccc2n2cccc12	40.8%	17.9%	13.5%	16.3%	40.5%	7.64% (active)	7.11% (active)	-42.1% (active)	4.42% (active)	5.91% (active)	3.73% (active)	12%	15.7%	31.2%	-9.11% (active)	18.4%	9.25% (active)	3.83% (active)	60.6%	0.226% (active)
O=C(Nc1ccccc1[N+](=O)[O-])c1ccc(Cl)c(Cl)c1	95.6%	85.3%	94.7%	71.1%	124%	94.7%	92.8%	58.7%	106%	96.7%	92.3%	90.1%	95.5%	111%	81.4%	94.9%	87.2%	97%	87.8%	87.2%
COc1ccc(C(=O)Cn2c(C(=O)c3ccc(Cl)cc3)nc3ccccc32)cc1	73.4%	90.9%	65.1%	54.7%	99.6%	65.5%	63.5%	77.9%	39.2%	48.5%	26.9%	13%	69.9%	90.4%	62.4%	98.8%	39.7%	52%	47.2%	35.9%
O=C(NNC(=O)c1nc2cc(F)ccc2n2cccc12)c1cnccn1	67.1%	29.2%	40.2%	33.3%	62.7%	26%	27.9%	19.9%	17.1%	15%	21.4%	41.3%	24.2%	68.3%	28.4%	42.1%	35.6%	30%	67.8%	20.8%
O=C(CCSc1nnc2n(Cc3ccccc3)c(=O)c3c4c(sc3n12)CCCC4)N1CCN(c2ccccc2)CC1	99.1%	91.8%	94.8%	94.5%	101%	93.2%	92.8%	106%	127%	111%	121%	112%	110%	91.7%	115%	108%	103%	95.9%	108%	96.1%
COc1cc2nc3sc(C(=O)Nc4ccc(C(=O)OC(C)C)cc4)c(C(=O)Nc4ccc(Cl)cc4C)n3c(=O)c2cc1OC	110%	77.2%	102%	-5.58% (active)	6.58% (active)	97%	42.7%	56.7%	23.6%	52.8%	19.5%	52.7%	35.4%	70%	69.5%	91.4%	17%	77.2%	58.9%	62.3%
O=C1/C(=C2\SC(=S)N(C3CC3)C2=O)SC(=S)N1C1CC1	102%	95.9%	92.5%	77.4%	108%	97%	91.3%	106%	105%	103%	105%	102%	103%	98.5%	97.2%	109%	95.5%	107%	97.4%	102%
CC1(C)N=C(N)N=C(N)N1c1cccc(CCc2ccccc2)c1	50.3%	67.2%	32.4%	98.5%	38.7%	105%	107%	82.7%	30.5%	30.5%	28.5%	26.5%	52.6%	49.2%	72.1%	58.9%	30.3%	22.8%	70.4%	111%
Cc1ccc(S(=O)(=O)Oc2ccc3sc4cccc(NCCN(C)C)c4c(=O)c3c2)cc1	-71.2% (active)	-84% (active)	-77.2% (active)	-95.5% (active)	-83.2% (active)	-95.9% (active)	-97.8% (active)	-96% (active)	-45.8% (active)	-32.7% (active)	-19.4% (active)	-48.2% (active)	-67.3% (active)	-92.4% (active)	-69.8% (active)	-93.2% (active)	-79.6% (active)	-95.4% (active)	-58.3% (active)	-90.7% (active)
Cc1n[nH]c2ccc(Br)cc2c1=O	99.4%	110%	106%	75.8%	104%	100%	103%	83.7%	89.2%	92.8%	100%	98.1%	110%	102%	125%	98.6%	99.6%	109%	101%	110%
NS(=O)(=O)c1ccc(NC(=O)/C(=C\c2ccc(Cl)cc2Cl)NC(=O)c2ccccc2)cc1	95.3%	99.6%	94.7%	75.8%	104%	98.2%	88.6%	95%	105%	92.3%	96.6%	92.2%	101%	108%	97.7%	96.3%	74.9%	113%	89.6%	98.2%
COc1cccc(/C=C/C(=O)c2cccc(Nc3nc(Nc4ccccc4)nc(Nc4ccccc4)n3)c2)c1	57.9%	78.6%	106%	56.9%	77.5%	86%	84.4%	94.7%	43.8%	58.8%	42.4%	-55.2% (active)	77.7%	89%	84.1%	101%	77.5%	76.6%	81.5%	83.4%
O=[N+]([O-])c1ccc(-c2cn3nc(-c4c[nH]c5ccccc45)sc3n2)cc1	109%	91.2%	91.9%	72.8%	102%	96.8%	91%	85.9%	90.2%	88.6%	92.2%	93.1%	104%	96.9%	88%	88.3%	89%	109%	99.9%	99.3%
CS(=O)(=O)Nc1cc(-c2ccc3ncc(C#N)c(Nc4ccc(F)c(Cl)c4)c3c2)cnc1Cl	-59.9% (active)	-3.93% (active)	18.2%	-6.94% (active)	-21.6% (active)	10.2%	4.91% (active)	-83.6% (active)	0.41% (active)	-22.5% (active)	-0.801% (active)	-38.5% (active)	4.09% (active)	6.33% (active)	-6.46% (active)	-25.7% (active)	-16.4% (active)	-19.3% (active)	-17.7% (active)	21.9%
Cc1ccc(C=C2C(=O)NC(=O)NC2=O)cc1	104%	101%	99.2%	89.9%	97.8%	110%	100%	105%	103%	95.1%	96.9%	103%	100%	107%	110%	105%	104%	105%	105%	102%
NS(=O)(=O)c1ccc(C(=O)NN2C(=O)c3c(Br)c(Br)c(Br)c(Br)c3C2=O)cc1	99%	99.7%	97.6%	81.7%	112%	106%	88%	81.7%	101%	100%	94.5%	102%	106%	107%	104%	116%	104%	105%	94.6%	110%
Cc1ccc2nc(NC(=O)CSc3nc(-c4ccccc4)c(C#N)c4nnnn34)sc2c1	109%	106%	111%	80.2%	141%	106%	94.6%	109%	106%	99.4%	72.8%	117%	108%	113%	101%	100%	102%	122%	98%	106%
Cc1ccc2c(-n3nc(C#N)c(C#N)c3N)cc(=O)[nH]c2c1	101%	67.9%	76.4%	45.2%	108%	83.1%	82.6%	105%	88.6%	99.3%	90.5%	101%	85.9%	99.2%	89%	74.5%	64.1%	91.2%	107%	110%
Cc1cccc(Oc2ccc(Nc3ncnc4ccc(NC(=O)CN5CCN(C)CC5)cc34)cc2Cl)c1	-70.7% (active)	25.1%	46.4%	22.2%	18.8%	-7.41% (active)	12.9%	5.9% (active)	4.6% (active)	3.77% (active)	4.43% (active)	-27.9% (active)	13.2%	68.2%	-13.5% (active)	6.73% (active)	-21.9% (active)	10.1%	-2.13% (active)	46.9%
Fc1cccc(-c2ccc3c(c2)C2(CCNCC2)CN3)c1	102%	96.6%	94.9%	88.2%	114%	100%	96.1%	102%	119%	91.7%	110%	95.7%	108%	103%	92%	112%	97.4%	102%	105%	95.5%
COc1ccc(C2=NN(C(C)=O)C(c3cn(-c4ccccc4)nc3-c3ccc(Cl)cc3)C2)cc1 (stereo not given)	63.7%	41.3%	32.8%	38.5%	12.1%	8.45% (active)	28%	80.2%	24%	43.6%	10.7%	37.3%	17.1%	68.1%	-23.5% (active)	38.1%	54.1%	-42.6% (active)	26.2%	15.3%
CC(C)N1C(=O)/C(=c2\sc3n(c2=O)C2C(NN=3)N(C)C(=O)N2C)c2ccccc21 (stereo not given)	73.5%	88.8%	81.7%	52.7%	94.5%	59.2%	28.6%	23.8%	69.8%	71.5%	23.3%	94.5%	79.6%	84.6%	85%	76.3%	53.2%	20.7%	41.7%	51.5%
